# Activity calls are given as the source filed them. Rule for the calls: active = hit-call score of the fitted dose curve at least 0.9, where 1 is the maximum; inconclusive = response in the unintended direction; inactive = score below 0.9.
# Test system: SERPINA7 (gene 6906)
# Assay: CCTE_GLTED_hTBG: CCTE's human Thyroxine-binding Globulin (TBG) Inhibition Assay, Great Lakes Toxicology and Ecology Division (GLTED) Lab (AID 2284343);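 note: active chemicals lower fluorescence versus DMSO baseline by displacing probe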
# Procedure: CCTE_GLTED_hTBG is a cell-free, single-readout assay designed to test the chemicals' ability to displace T4 from the human thyroxine-binding globulin (TBG) protein. TBG is incubated in presence of test chemical for 2 hours during which disrupting chemicals displace ANSA from the TBG protein. Results read fluorescence at 380 excitation and 475 emission.CCTE_GLTED_hTBG is the assay component measured from the CCTE_GLTED_hTBG assay. It is designed to make measurements of fluorescent polarization, using a form of binding reporter, as detected with Fluorescence signals by Fluorescence technology.Data from the assay component CCTE_GLTED_hTBG was analyzed at the assay endpoint CCTE_GLTED_hTBG in the positive analysis fitting direction relative to DMSO as the negative control and baseline of activity. Using a type of binding reporter, loss-of-signal activity can be used to understand a chemical's ability to displace T4 from thyroxine-binding globulin. To generalize the intended target to other relatable targets, this assay endpoint is annotated to the 'transporter' intended target family, where the subfamily is 'hormone carrier protein'.
# Human transthyretin (TTR) assay, developed at Great Lakes Toxicology and Ecology Division (GLTED) within the EPA's Center for Computational Toxicology and Exposure (CCTE), is designed to test the chemicals' ability to displace T4 from the TTR protein. TTR (0.5uM) is incubated in presence of test chemical for 2 hours during which disrupting chemicals displace ANSA from the TTR protein. Results read fluorescence at 380 excitation and 475 emission.
Structure (SMILES),AC50,outcome
O=C(O)C1(C(=O)Nc2ccc(Cl)cc2Cl)CC1,66 µM (active),
O=C(Nc1ccc([N+](=O)[O-])cc1Cl)c1cc(Cl)ccc1O,,inactive
CCCN(CCC)c1c([N+](=O)[O-])cc(C(F)(F)F)c(N)c1[N+](=O)[O-],0.322 µM (active),
CCN(Cc1c(F)cccc1Cl)c1c([N+](=O)[O-])cc(C(F)(F)F)cc1[N+](=O)[O-],0.62 µM (active),
CC(C)(c1ccc(O)cc1)c1ccc(O)cc1,12.4 µM (active),
CCCCC(CC)COC(=O)c1ccccc1C(=O)O (stereo unspecified),18.3 µM (active),
COc1c(Cl)ccc(Cl)c1C(=O)O,47.7 µM (active),
O=C(c1ccccc1)C1CCCCC1,50 µM (active),
COC(=O)CSc1cc(N=c2sc(=O)n3n2CCCC3)c(F)cc1Cl,25.9 µM (active),
CC(C)CCCCCCc1ccc(O)cc1,5.2 µM (active),
N#CSCSc1nc2ccccc2s1,33.2 µM (active),
